# Results: PubChem BioAssay (EPA / NIEHS)
# Calls of active or inactive are those of the source. The calls were made as follows: active = hit-call score of the fitted dose curve at least 0.9, where 1 is the maximum; inactive = score below 0.9.
# Columns and labels:
# Conditions in all cases: mRNA level, 48 h; actives raise or lower the signal
# [1] = read-out: Interleukin 6 (IL6), IL6 (gene 3569); assay: LTEA_HepaRG_IL6: Life Technologies and Expression Analysis (LTEA) Assay for Interleukin 6 (IL6) using HepaRG (AID 2283509)
# Procedure, shortened: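 HepaRG, ~100,000 cells/well, 48 h pre-culture; serum-free induction medium; cmpd 8-pt half-log from 100 uM, 0.5% DMSO, duplicate, 48 h. Lysis in RLT, TaqMan qRT-PCR; gain or loss vs DMSO.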
# [2] = read-out: Interleukin 6 Receptor (IL6R), IL6R (gene 3570); assay: LTEA_HepaRG_IL6R: Life Technologies and Expression Analysis (LTEA) Assay for Interleukin 6 Receptor (IL6R) using HepaRG (AID 2283510)
# Procedure, shortened: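 Differentiated human HepaRG cells, plated 48 h then switched to serum-free induction medium, were dosed in duplicate for 48 h at eight half-log concentrations up to 100 uM in 0.5% DMSO. IL6R mRNA quantified by qRT-PCR, normalized to ACTB/GAPDH/POLR2A; bidirectional fit versus DMSO.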
# [3] = read-out: Potassium channel subfamily K member 1 (KCNK1), KCNK1 (gene 3775); assay: LTEA_HepaRG_KCNK1: Life Technologies and Expression Analysis (LTEA) Assay for Potassium channel subfamily K member 1 (KCNK1) using HepaRG (AID 2283511)
# Procedure, shortened: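 Gain or loss of KCNK1 mRNA is the read-out, quantified by qRT-PCR against three housekeeping genes after 48 h chemical treatment of human HepaRG liver cells. Concentrations ran from 100 uM downward in half-log steps, vehicle 0.5% DMSO.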
# [4] = read-out: Keratin 19 (KRT19), KRT19 (gene 3880); assay: LTEA_HepaRG_KRT19: Life Technologies and Expression Analysis (LTEA) Assay for Keratin 19 (KRT19) using HepaRG (AID 2283512)
# Procedure, shortened: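 Readout is qRT-PCR of KRT19 mRNA, normalized to ACTB, GAPDH and POLR2A, from HepaRG cells treated 48 h with eight-point half-log dilutions topping at 100 uM. Activity in either direction is scored relative to 0.5% DMSO vehicle.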
# [5] = read-out: JUN Transcription Factor, JUN (gene 3725); assay: LTEA_HepaRG_JUN: Life Technologies and Expression Analysis (LTEA) Assay for JUN Transcription Factor using HepaRG (AID 2283513)
# Procedure, shortened: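 Differentiated HepaRG cells were exposed to chemicals for 48 h in serum-free induction medium, 8 concentrations from 100 uM in half-log steps, 0.5% DMSO vehicle, in duplicate. JUN mRNA was quantified by TaqMan qRT-PCR, normalized to ACTB, GAPDH, POLR2A.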
# [6] = read-out: Lipase C (LIPC), LIPC (gene 3990); assay: LTEA_HepaRG_LIPC: Life Technologies and Expression Analysis (LTEA) Assay for Lipase C (LIPC) using HepaRG (AID 2283514)
# Procedure, shortened: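 Read-out is LIPC transcript level by TaqMan qRT-PCR, normalized to three housekeeping genes, after 48 h chemical treatment of human HepaRG liver cells. Curves span eight concentrations topping at 100 uM; activity in either direction scored relative to 0.5% DMSO.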
# [7] = read-out: Lipoprotein lipase (LPL), LPL (gene 4023); assay: LTEA_HepaRG_LPL: Life Technologies and Expression Analysis (LTEA) Assay for Lipoprotein lipase (LPL) using HepaRG (AID 2283515)
# Procedure, shortened: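 Read-out is LPL transcript level by qRT-PCR, normalized to three housekeeping genes and fitted bidirectionally against the DMSO control. Human HepaRG cells received chemicals for 48 h at up to 100 uM.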
# [8] = read-out: MicroRNA 122 (MIR122), gene 406906; assay: LTEA_HepaRG_MIR122: Life Technologies and Expression Analysis (LTEA) Assay for MicroRNA 122 (MIR122) using HepaRG (AID 2283516); also: the transcript read is the microRNA miR-122
# Procedure, shortened: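 Differentiated human HepaRG cells were exposed 48 h in serum-free induction medium to eight half-log concentrations (top 100 uM, 0.5% DMSO). Transcript level was measured by TaqMan qRT-PCR, normalized to ACTB, GAPDH and POLR2A, and fitted bidirectionally versus DMSO.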
# [9] = read-out: matrix metalloproteinase-10 (MMP10), MMP10 (gene 4319); assay: LTEA_HepaRG_MMP10: Life Technologies and Expression Analysis (LTEA) Assay for matrix metalloproteinase-10 (MMP10) using HepaRG (AID 2283517)
# Procedure, shortened: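 Gain or loss of MMP10 mRNA is fitted relative to the 0.5% DMSO vehicle. The human hepatic line HepaRG receives a 48-hour serum-free exposure, in duplicate, with a maximum concentration of 100 uM.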
# MYC, MYC (gene 4609) = assay: LTEA_HepaRG_MYC: Life Technologies and Expression Analysis (LTEA) Assay for MYC using HepaRG (AID 2283518)
# Procedure, shortened: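 Expression changes were scored by TaqMan qRT-PCR with ACTB, GAPDH and POLR2A normalization. Cultures in serum-free induction medium received duplicate 8-point concentration series, highest 100 uM, for 48 h; DMSO (0.5%) served as baseline.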
# [10] = read-out: matrix metalloproteinase-3 (MMP3), MMP3 (gene 4314); assay: LTEA_HepaRG_MMP3: Life Technologies and Expression Analysis (LTEA) Assay for matrix metalloproteinase-3 (MMP3) using HepaRG (AID 2283519)
# Procedure, shortened: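 HepaRG, human; 48 h dosing, 8 conc. (max 100 uM, half-log), duplicate, 0.5% DMSO. Readout: MMP3 transcript by Fluidigm TaqMan qRT-PCR, ACTB/GAPDH/POLR2A-normalised. Gain or loss fitted vs DMSO.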
# [11] = read-out: Paternally Expressed 10 (PEG10), PEG10 (gene 23089); assay: LTEA_HepaRG_PEG10: Life Technologies and Expression Analysis (LTEA) Assay for Paternally Expressed 10 (PEG10) using HepaRG (AID 2283520)
# Procedure, shortened: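 Differentiated HepaRG cells, plated 48 h then switched to serum-free induction medium, were exposed in duplicate for 48 h to eight half-log concentrations topping at 100 uM in 0.5% DMSO. PEG10 mRNA was quantified by TaqMan qRT-PCR, normalised to ACTB, GAPDH and POLR2A.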
# [12] = read-out: Nuclear factor NF-kappa-B p105 subunit (Homo sapiens) (UniProt P19838); assay: LTEA_HepaRG_NFKB1: Life Technologies and Expression Analysis (LTEA) Assay for Nuclear Factor Kappa B Subunit 1 (NFKB1) using HepaRG (AID 2283521)
# Procedure, shortened: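 Differentiated human HepaRG cells in serum-free induction medium with 0.5% DMSO were exposed for 48 h to eight half-log concentrations, top 100 uM, in duplicate. NFKB1 mRNA measured by Fluidigm TaqMan qRT-PCR, normalised to ACTB, GAPDH and POLR2A; bidirectional fit versus DMSO.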
# [13] = read-out: Protein phosphatase 2A (PPP2R4), PTPA (gene 5524); assay: LTEA_HepaRG_PPP2R4: Life Technologies and Expression Analysis (LTEA) Assay for Protein phosphatase 2A (PPP2R4) using HepaRG (AID 2283522)
# Procedure, shortened: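 Differentiated HepaRG cells in serum-free induction medium were exposed in duplicate for 48 h to eight concentrations, top 100 uM with half-log dilutions, in 0.5% DMSO. PPP2R4 mRNA was quantified by TaqMan qRT-PCR, normalized to ACTB, GAPDH and POLR2A.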
# [14] = read-out: Phosphatase and tensin (PTEN), PTEN (gene 5728); assay: LTEA_HepaRG_PTEN: Life Technologies and Expression Analysis (LTEA) Assay for Phosphatase and tensin (PTEN) using HepaRG (AID 2283523)
# Procedure, shortened: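 Read-out is PTEN transcript level by multiplexed TaqMan qRT-PCR after 48 h chemical treatment of human HepaRG cultures in serum-free induction medium. Concentrations spanned 100 uM downward in half-log steps, 0.5% DMSO throughout; activity fitted in both directions against vehicle.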
# [15] = read-out: solute carrier (SLC22A1), SLC22A1 (gene 6580); assay: LTEA_HepaRG_SLC22A1: Life Technologies and Expression Analysis (LTEA) Assay for solute carrier (SLC22A1) using HepaRG (AID 2283524)
# Procedure, shortened: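 HepaRG (human liver line), 48 h dosing in serum-free induction medium; 8 conc., half-log down from 100 uM, 0.5% DMSO vehicle, duplicates. Endpoint: SLC22A1 mRNA, qRT-PCR, housekeeping-normalized; gain/loss fit vs DMSO.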
# [16] = read-out: Pyruvate Dehydrogenase Kinase 4 (PDK4), PDK4 (gene 5166); assay: LTEA_HepaRG_PDK4: Life Technologies and Expression Analysis (LTEA) Assay for Pyruvate Dehydrogenase Kinase 4 (PDK4) using HepaRG (AID 2283525)
# Procedure, shortened: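 In this multiplexed human HepaRG expression assay, cells are treated 48 h with test chemicals across an eight-point range starting at 100 uM. PDK4 mRNA changes, normalized to ACTB/GAPDH/POLR2A, are fitted in both directions relative to vehicle.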
# [17] = read-out: NAD(P)H dehydrogenase [quinone] 1 (NQO1), NQO1 (gene 1728); assay: LTEA_HepaRG_NQO1: Life Technologies and Expression Analysis (LTEA) Assay for NAD(P)H dehydrogenase [quinone] 1 (NQO1) using HepaRG (AID 2283526)
# Procedure, shortened: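 Differentiated HepaRG cells, plated 48 h and then switched to serum-free induction medium, were exposed in duplicate for 48 h to 8-point half-log concentrations up to 100 uM in 0.5% DMSO. mRNA measured by qRT-PCR, normalized to ACTB, GAPDH, POLR2A; bidirectional fit versus DMSO.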
# [18] = read-out: Nuclear factor erythroid 2-related factor 2 (Homo sapiens) (UniProt Q16236); assay: LTEA_HepaRG_NFE2L2: Life Technologies and Expression Analysis (LTEA) Assay for Nuclear factor erythroid 2-related factor 2 (NFE2L2) Transcription Factor using HepaRG (AID 2283527);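 also: TaqMan qRT-PCR transcript level normalised to ACTB GAPDH and POLR2A housekeeping genes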
# Procedure, shortened: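 Transcript level of NFE2L2 is the read-out, measured by microfluidic TaqMan qRT-PCR and normalized to three housekeeping genes. Human HepaRG cultures received test chemical for 48 h at up to 100 uM in half-log steps. Gain or loss of signal is fitted relative to 0.5% DMSO.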
# [19] = read-out: succinate dehydrogenase complex iron sulfur subunit B (SDHB), SDHB (gene 6390); assay: LTEA_HepaRG_SDHB: Life Technologies and Expression Analysis (LTEA) Assay for succinate dehydrogenase complex iron sulfur subunit B (SDHB) using HepaRG (AID 2283528)
# Procedure, shortened: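 HepaRG cells (~100,000/well, plated 48 h) exposed in duplicate for 48 h in serum-free induction medium to 8-point half-log series from 100 uM in 0.5% DMSO; mRNA by qRT-PCR normalised to ACTB, GAPDH, POLR2A; bidirectional fit versus DMSO.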
# Sequence of Nuclear factor erythroid 2-related factor 2 (Homo sapiens) (Q16236 whole entry, looked up): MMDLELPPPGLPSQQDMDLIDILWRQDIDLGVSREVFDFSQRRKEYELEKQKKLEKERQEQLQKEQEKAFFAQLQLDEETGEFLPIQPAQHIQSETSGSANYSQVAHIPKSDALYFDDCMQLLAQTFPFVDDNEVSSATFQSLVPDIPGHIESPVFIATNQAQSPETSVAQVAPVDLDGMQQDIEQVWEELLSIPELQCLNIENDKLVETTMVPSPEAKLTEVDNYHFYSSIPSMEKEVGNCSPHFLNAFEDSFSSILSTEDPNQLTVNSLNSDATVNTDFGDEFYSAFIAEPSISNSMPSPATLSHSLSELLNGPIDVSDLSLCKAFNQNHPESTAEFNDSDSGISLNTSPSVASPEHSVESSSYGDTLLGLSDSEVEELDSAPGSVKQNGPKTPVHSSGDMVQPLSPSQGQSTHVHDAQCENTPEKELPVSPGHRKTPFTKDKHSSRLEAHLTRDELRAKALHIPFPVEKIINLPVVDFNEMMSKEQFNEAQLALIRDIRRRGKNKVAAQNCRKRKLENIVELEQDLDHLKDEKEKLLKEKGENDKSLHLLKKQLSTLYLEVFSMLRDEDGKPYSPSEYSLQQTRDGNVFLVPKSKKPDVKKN
# Sequence of Nuclear factor NF-kappa-B p105 subunit (Homo sapiens) (P19838 whole entry, looked up): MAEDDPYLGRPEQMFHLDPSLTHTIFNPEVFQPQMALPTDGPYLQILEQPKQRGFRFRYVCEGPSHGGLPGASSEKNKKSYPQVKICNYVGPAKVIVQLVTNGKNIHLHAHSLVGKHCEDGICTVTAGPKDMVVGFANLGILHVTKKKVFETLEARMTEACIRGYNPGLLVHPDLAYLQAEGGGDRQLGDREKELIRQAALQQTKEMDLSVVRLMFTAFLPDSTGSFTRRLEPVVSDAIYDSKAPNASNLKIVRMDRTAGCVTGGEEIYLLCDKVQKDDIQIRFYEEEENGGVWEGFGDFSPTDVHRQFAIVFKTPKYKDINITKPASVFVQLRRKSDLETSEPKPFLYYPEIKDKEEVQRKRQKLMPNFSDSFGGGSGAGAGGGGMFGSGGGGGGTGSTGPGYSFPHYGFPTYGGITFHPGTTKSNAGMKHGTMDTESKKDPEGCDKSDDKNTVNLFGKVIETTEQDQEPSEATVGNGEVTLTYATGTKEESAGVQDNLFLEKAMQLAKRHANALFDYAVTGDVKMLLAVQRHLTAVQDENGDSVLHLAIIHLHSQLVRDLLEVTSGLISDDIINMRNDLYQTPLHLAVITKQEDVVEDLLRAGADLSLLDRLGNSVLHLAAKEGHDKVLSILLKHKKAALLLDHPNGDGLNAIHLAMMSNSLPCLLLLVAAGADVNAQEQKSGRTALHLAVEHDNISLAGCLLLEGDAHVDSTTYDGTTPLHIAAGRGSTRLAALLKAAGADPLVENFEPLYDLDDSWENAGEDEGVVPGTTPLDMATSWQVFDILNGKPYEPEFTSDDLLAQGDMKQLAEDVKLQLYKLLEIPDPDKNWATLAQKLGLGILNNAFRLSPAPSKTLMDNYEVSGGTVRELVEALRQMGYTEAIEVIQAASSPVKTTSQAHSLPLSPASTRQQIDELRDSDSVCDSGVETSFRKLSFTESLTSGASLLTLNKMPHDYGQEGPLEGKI
smiles,measurement,setting,value
O=c1[nH]c2ccc(S(=O)CCN3CCC(Cc4ccc(F)cc4)CC3)cc2o1 (configuration not stated),AC50,[1],63 µM (active)
same,outcome,[2],inactive
same,outcome,[3],inactive
same,AC50,[4],67.3 µM (active)
same,outcome,[5],inactive
same,AC50,[6],82 µM (active)
same,AC50,[7],59.5 µM (active)
same,outcome,[8],inactive
same,outcome,[9],inactive
same,AC50,"MYC, MYC (gene 4609)",17.3 µM (active)
same,outcome,[10],inactive
same,AC50,[11],50 µM (active)
same,outcome,[12],inactive
same,outcome,[13],inactive
same,outcome,[14],inactive
same,AC50,[15],67.2 µM (active)
same,AC50,[16],14.7 µM (active)
same,outcome,[17],inactive
same,outcome,[18],inactive
same,AC50,[19],50 µM (active)
CC(=O)c1ccc2c(c1)[C@H](NC(=O)c1ccc(F)cc1)[C@@H](O)C(C)(C)O2,outcome,[1],inactive
same,outcome,[2],inactive
same,outcome,[3],inactive
same,outcome,[4],inactive
same,outcome,[5],inactive
same,outcome,[6],inactive
same,outcome,[7],inactive
same,outcome,[8],inactive
same,outcome,[9],inactive
same,outcome,"MYC, MYC (gene 4609)",inactive
same,outcome,[10],inactive
same,outcome,[11],inactive
same,outcome,[13],inactive
same,outcome,[14],inactive
same,outcome,[15],inactive
same,outcome,[16],inactive
same,outcome,[17],inactive
same,outcome,[18],inactive
same,outcome,[19],inactive
Nc1cccc(N)c1,outcome,[1],inactive
same,outcome,[2],inactive
same,outcome,[3],inactive
same,outcome,[4],inactive
same,outcome,[5],inactive
same,outcome,[6],inactive
same,outcome,[7],inactive
same,outcome,[8],inactive
same,outcome,[9],inactive
same,outcome,"MYC, MYC (gene 4609)",inactive
same,outcome,[10],inactive
same,outcome,[11],inactive
same,outcome,[12],inactive
same,outcome,[13],inactive
same,outcome,[14],inactive
same,outcome,[15],inactive
same,outcome,[16],inactive
same,outcome,[17],inactive
same,outcome,[18],inactive
same,outcome,[19],inactive
O=C1OC(=O)C2C3C=CC(C3)C12 (configuration not stated),outcome,[1],inactive
same,outcome,[2],inactive
same,outcome,[3],inactive
same,outcome,[4],inactive
same,outcome,[5],inactive
same,outcome,[6],inactive
same,outcome,[7],inactive
same,outcome,[8],inactive
same,outcome,[9],inactive
same,outcome,"MYC, MYC (gene 4609)",inactive
same,outcome,[10],inactive
same,outcome,[11],inactive
same,outcome,[13],inactive
same,outcome,[14],inactive
same,outcome,[15],inactive
same,outcome,[16],inactive
same,outcome,[17],inactive
same,outcome,[18],inactive
same,outcome,[19],inactive
CCN(C(=O)c1cc(C)cc(OC[C@H](C)Nc2ccncc2)c1)C(C)C,AC50,[1],33.8 µM (active)
same,outcome,[2],inactive
same,outcome,[3],inactive
same,AC50,[4],19.3 µM (active)
same,outcome,[5],inactive
same,AC50,[6],33.8 µM (active)
same,AC50,[7],33.8 µM (active)
same,AC50,[8],33.8 µM (active)
same,AC50,[9],33.8 µM (active)
same,outcome,"MYC, MYC (gene 4609)",inactive
same,outcome,[10],inactive
same,outcome,[11],inactive
same,outcome,[12],inactive
same,outcome,[13],inactive
same,outcome,[14],inactive
same,AC50,[15],33.8 µM (active)
same,AC50,[16],53.7 µM (active)
same,outcome,[17],inactive
same,outcome,[18],inactive
same,outcome,[19],inactive
COC(=O)c1c(Cl)c(Cl)c(C(=O)OC)c(Cl)c1Cl,outcome,[1],inactive
same,outcome,[2],inactive
same,outcome,[3],inactive
same,outcome,[4],inactive
same,outcome,[5],inactive
same,outcome,[6],inactive
same,outcome,[7],inactive
same,outcome,[8],inactive
same,outcome,[9],inactive
same,outcome,"MYC, MYC (gene 4609)",inactive
same,outcome,[10],inactive
same,outcome,[11],inactive
same,outcome,[13],inactive
same,outcome,[14],inactive
same,outcome,[15],inactive
same,outcome,[16],inactive
same,outcome,[17],inactive
same,outcome,[18],inactive
same,outcome,[19],inactive
